# Several values for one entry are separate records, joined by “and”; a condition that tells them apart may be missing. Equal values may be shown once. Results filed as inconclusive are left out. A call without a number means that no potency is given here. Some structures have more than one record in an assay (separate samples or runs), and their calls can disagree. Activity calls are given as the source filed them. Unless noted, calls come from the whole dose curve; as a rule, active = well fitted curve in the direction sought with a large enough effect in the repeat runs; inconclusive = weak or mixed curves; inactive = no such curve, though single readings can be large; an effect the other way counts as inactive or inconclusive.
# Tests used:
# [1] = qHTS assay to identify aromatase inhibitors - cell viability counter screen (AID 743084);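 note: cells stimulated with testosterone during compound exposure; nearly all actives have a fitted effect of over 55% in size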; note: potency is the fitted concentration of half-maximal effect
# [2] = target: Aryl hydrocarbon receptor (Homo sapiens) (UniProt P35869); assay: qHTS assay to identify small molecule that activate the aryl hydrocarbon receptor (AhR) signaling pathway (AID 743085); note: nearly all actives have a fitted effect of over 15% in size; note: potency is the fitted concentration of half-maximal effect;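 for activation: HG2L7.5c1 human HepG2 liver cells with stably integrated DRE-driven firefly reporter; series mostly up to about 70 µM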
# Aryl hydrocarbon receptor (Homo sapiens), sequence (P35869 whole entry, looked up): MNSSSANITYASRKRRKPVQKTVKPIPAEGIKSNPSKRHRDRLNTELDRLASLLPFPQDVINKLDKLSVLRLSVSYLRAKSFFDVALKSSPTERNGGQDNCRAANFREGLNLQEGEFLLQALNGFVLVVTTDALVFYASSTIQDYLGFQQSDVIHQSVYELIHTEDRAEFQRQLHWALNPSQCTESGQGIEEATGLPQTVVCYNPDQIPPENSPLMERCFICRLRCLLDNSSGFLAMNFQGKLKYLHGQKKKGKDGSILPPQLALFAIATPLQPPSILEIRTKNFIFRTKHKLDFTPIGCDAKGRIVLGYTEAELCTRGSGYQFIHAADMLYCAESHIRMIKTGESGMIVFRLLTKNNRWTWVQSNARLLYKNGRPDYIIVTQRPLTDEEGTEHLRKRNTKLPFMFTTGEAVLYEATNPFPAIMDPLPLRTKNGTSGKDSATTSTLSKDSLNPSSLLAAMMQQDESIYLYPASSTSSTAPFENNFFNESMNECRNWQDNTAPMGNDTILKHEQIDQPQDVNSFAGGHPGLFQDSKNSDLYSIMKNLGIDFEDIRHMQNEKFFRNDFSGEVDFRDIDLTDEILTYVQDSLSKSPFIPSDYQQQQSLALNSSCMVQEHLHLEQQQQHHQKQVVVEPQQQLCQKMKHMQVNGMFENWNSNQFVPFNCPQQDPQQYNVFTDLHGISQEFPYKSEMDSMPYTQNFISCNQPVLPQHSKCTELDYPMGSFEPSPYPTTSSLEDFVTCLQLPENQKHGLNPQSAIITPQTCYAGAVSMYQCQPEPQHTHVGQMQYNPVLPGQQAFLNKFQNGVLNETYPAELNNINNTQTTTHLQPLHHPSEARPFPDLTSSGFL
# Summary of the method: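 Reporter assay in engineered HepG2 line HG2L7.5c1, whose plasmid carries twenty dioxin responsive elements upstream of firefly luciferase. Treatment lasted 24 h at 37C; ONE-Glo luminescence gauged induction.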
# [3] = qHTS assay to identify small molecule that activate the aryl hydrocarbon receptor (AhR) signaling pathway - cell viability counter screen (AID 743086); note: nearly all actives have a fitted effect of over 45% in size; note: potency is the fitted concentration of half-maximal effect
# Summary of the method: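 Cytotoxicity counter screen: CellTiter-Fluor signal (30 min, 37 C) in 4000 HepG2 cells/well carrying the DRE-luciferase reporter, following 24 h compound exposure at 37 C.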
# [4] = target: Peroxisome proliferator-activated receptor gamma (Homo sapiens) (UniProt P37231); assay: qHTS assay to identify small molecule agonists of the peroxisome proliferator-activated receptor gamma (PPARg) signaling pathway (AID 743094; active = well fitted activation curve with a large enough effect in the signal ratio in the repeat runs, not every such curve was filed as active; the % refers to the signal ratio)
# Peroxisome proliferator-activated receptor gamma (Homo sapiens), sequence (P37231 whole entry, looked up): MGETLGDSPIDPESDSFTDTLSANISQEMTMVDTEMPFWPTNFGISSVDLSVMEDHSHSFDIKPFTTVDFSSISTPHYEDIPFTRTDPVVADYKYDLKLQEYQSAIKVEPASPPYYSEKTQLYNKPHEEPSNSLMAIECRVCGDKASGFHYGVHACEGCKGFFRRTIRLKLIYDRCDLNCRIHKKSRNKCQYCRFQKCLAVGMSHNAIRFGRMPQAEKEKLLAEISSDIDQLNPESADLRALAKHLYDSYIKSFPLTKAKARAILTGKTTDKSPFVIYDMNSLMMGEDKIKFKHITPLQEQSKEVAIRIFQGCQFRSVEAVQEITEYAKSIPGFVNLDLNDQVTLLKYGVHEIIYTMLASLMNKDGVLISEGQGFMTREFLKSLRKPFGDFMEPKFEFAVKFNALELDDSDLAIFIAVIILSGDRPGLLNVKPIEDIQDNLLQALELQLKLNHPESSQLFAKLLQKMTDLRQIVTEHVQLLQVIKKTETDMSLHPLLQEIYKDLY
# Summary of the method: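 Cell-based bla reporter, HEK293H background, PPARg-driven UAS. Pre-incubation 5 h, 37C, 5% CO2. Compound 17 h, 37C. Substrate 1 h RT; fluorescence.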
# [5] = target: Peroxisome proliferator-activated receptor gamma (Homo sapiens) (UniProt P37231); assay: qHTS assay to identify small molecule antagonists of the peroxisome proliferator-activated receptor gamma (PPARg) signaling pathway (AID 743191; calls by dose curve; note: series mostly up to about 63 µM; nearly all actives have a fitted effect of over 30% in size)
# Summary of the method: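 Beta-lactamase reporter under UAS control in HEK293H PPARg-bla cells; compound treatment 17 h at 37C. Read-out: fluorescence intensity after 1 h room-temperature incubation with LiveBLAzer B/G FRET substrate.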
# [6] = qHTS assay to identify small molecule antagonists of the peroxisome proliferator-activated receptor gamma (PPARg) signaling pathway - cell viability counter screen (AID 743194); note: nearly all actives have a fitted effect of over 55% in size
# Summary of the method: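 Viability was measured as CellTiter-Glo luminescence in GeneBLAzer PPARg UAS-bla HEK293H cells. These cells had been exposed 17 h at 37 C to compounds together with rosiglitazone at 50 nM final, with the beta-lactamase readout taken in the same wells.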
# [7] = qHTS assay for small molecule agonists of the antioxidant response element (ARE) signaling pathway (AID 743202; active = well fitted activation curve with a large enough effect in the signal ratio in the repeat runs, not every such curve was filed as active; the % refers to the signal ratio; note: potency is the fitted concentration of half-maximal effect)
# Summary of the method: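 Beta-lactamase reporter activity, read as fluorescence intensity, reflects ARE/Nrf2 pathway induction in HepG2 cells after 16 h compound exposure at 37 C; substrate loading was 2 h at room temperature.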
# [8] = qHTS assay for small molecule agonists of the antioxidant response element (ARE) signaling pathway - cell viability counter screen (AID 743203; calls by dose curve; note: nearly all actives have a fitted effect of over 55% in size)
# Summary of the method: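 Measured in the same wells as the beta-lactamase ARE reporter, this read-out is CellTiter-Glo luminescence from HepG2 ARE-bla cells given compounds for 16 hrs.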
# [9] = qHTS assay for small molecule activators of the heat shock response signaling pathway - cell viability counter screen (AID 743209); note: nearly all actives have a fitted effect of over 50% in size
# Summary of the method: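 Same-well multiplex: after 2.5 h room-temperature incubation with LiveBLAzer B/G substrate and fluorescence reading, CellTiter-Glo reagent was added to HSE-bla HeLa cells that had received compound for 5 h at 37 C; luminescence read after 30 min.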
# [10] = qHTS assay for small molecule activators of the heat shock response signaling pathway (AID 743210; active = well fitted activation curve with a large enough effect in the signal ratio in the repeat runs, with a control signal flat, not every such curve was filed as active; the % refers to the signal ratio;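 note: HeLa cells with beta-lactamase reporter driven by heat shock elements; series mostly up to about 63 µM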)
# Summary of the method: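 Fluorescence from a cleaved B/G FRET substrate (2.5 h, room temp) reports HSE-driven beta-lactamase in HeLa cells treated 5 h at 37 C with DMSO-dissolved compounds.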
# [11] = qHTS assay to identify small molecule agonists of the peroxisome proliferator-activated receptor delta (PPARd) signaling pathway - cell viability counter screen (AID 743211); note: nearly all actives have a fitted effect of over 55% in size
# Summary of the method: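 Multiplexed format: after the 2 h room-temperature LiveBLAzer B/G FRET step, CellTiter-Glo was added to the same wells. Luminescence after 30 min gave cell viability; compound exposure was 17 h at 37C.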
# [12] = qHTS assay to identify small molecule antagonists of the peroxisome proliferator-activated receptor delta (PPARd) signaling pathway - cell viability counter screen (AID 743213); note: nearly all actives have a fitted effect of over 50% in size
# Summary of the method: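 Viability counter-screen, qHTS format: PPARd-bla HEK293H, L165041 300 nM final, 17 h compound exposure at 37 C, CellTiter-Glo luminescence after 30 min RT.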
# [13] = qHTS assay to identify small molecule agonists of the farnesoid-X-receptor (FXR) signaling pathway - cell viability counter screen (AID 743218); note: nearly all actives have a fitted effect of over 45% in size
# Summary of the method: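 Readout: CellTiter-Glo luminescence, 30 min RT, multiplexed after the FXR-bla FRET reading. HEK 293T FXR-UAS-bla cells received compound 5 h post-plating and were incubated 16 h at 37 C.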
# [14] = qHTS assay to identify small molecule antagonists of the farnesoid-X-receptor (FXR) signaling pathway - cell viability counter screen (AID 743221; active = well fitted cell-killing curve with a large enough effect in the repeat runs, not every such curve was filed as active; note: nearly all actives have a fitted effect of over 50% in size)
# Summary of the method: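 CellTiter-Glo, 30 min RT, luminescence; same wells as the LiveBLAzer FRET read. Cells: FXR-UAS-bla HEK 293T. Treatment: compound with chenodeoxycholic acid 50 uM final, 16 h at 37 C.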
# [15] = target: Vitamin D3 receptor (Homo sapiens) (UniProt P11473); assay: qHTS assay to identify small molecule agonists of the vitamin D receptor (VDR) signaling pathway (AID 743222; calls by dose curve)
# Vitamin D3 receptor (Homo sapiens), sequence (P11473 whole entry, looked up): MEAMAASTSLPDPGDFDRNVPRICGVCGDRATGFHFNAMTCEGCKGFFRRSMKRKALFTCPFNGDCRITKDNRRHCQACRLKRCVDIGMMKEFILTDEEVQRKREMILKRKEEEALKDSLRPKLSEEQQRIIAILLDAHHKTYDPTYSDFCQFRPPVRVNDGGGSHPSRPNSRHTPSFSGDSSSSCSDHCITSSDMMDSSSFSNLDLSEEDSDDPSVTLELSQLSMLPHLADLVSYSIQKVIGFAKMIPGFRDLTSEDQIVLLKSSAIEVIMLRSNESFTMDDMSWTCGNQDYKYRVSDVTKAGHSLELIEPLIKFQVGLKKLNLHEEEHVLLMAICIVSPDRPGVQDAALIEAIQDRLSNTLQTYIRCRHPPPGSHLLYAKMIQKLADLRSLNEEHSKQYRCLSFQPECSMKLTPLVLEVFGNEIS
# Summary of the method: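 Following 4 h attachment at 37C, VDR-bla cells (2,000 per well) received DMSO-dissolved compounds or controls. After 16 h incubation, LiveBLAzer B/G FRET substrate was added and fluorescence read 2 h later at room temperature.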
# [16] = target: Vitamin D3 receptor (Homo sapiens) (UniProt P11473); assay: qHTS assay to identify small molecule antagonists of the vitamin D receptor (VDR) signaling pathway (AID 743223; active = well fitted inhibition curve with a large enough effect in the signal ratio in the repeat runs, not every such curve was filed as active; the % refers to the signal ratio)
# Summary of the method: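 After VDR-bla cells are plated and left 4 h at 37C, DMSO-dissolved compounds and 3 nM (final) calcitriol agonist are added. Incubation continues 16 h at 37C; FRET beta-lactamase substrate then develops 2 h at room temperature.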
# [17] = target: Peroxisome proliferator-activated receptor delta (Homo sapiens) (UniProt Q03181); assay: qHTS assay to identify small molecule agonists of the peroxisome proliferator-activated receptor delta (PPARd) signaling pathway (AID 743212; calls by dose curve;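 note: HEK293H cells with PPARd UAS beta-lactamase reporter GeneBLAzer system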)
# Peroxisome proliferator-activated receptor delta (Homo sapiens), sequence (Q03181 whole entry, looked up): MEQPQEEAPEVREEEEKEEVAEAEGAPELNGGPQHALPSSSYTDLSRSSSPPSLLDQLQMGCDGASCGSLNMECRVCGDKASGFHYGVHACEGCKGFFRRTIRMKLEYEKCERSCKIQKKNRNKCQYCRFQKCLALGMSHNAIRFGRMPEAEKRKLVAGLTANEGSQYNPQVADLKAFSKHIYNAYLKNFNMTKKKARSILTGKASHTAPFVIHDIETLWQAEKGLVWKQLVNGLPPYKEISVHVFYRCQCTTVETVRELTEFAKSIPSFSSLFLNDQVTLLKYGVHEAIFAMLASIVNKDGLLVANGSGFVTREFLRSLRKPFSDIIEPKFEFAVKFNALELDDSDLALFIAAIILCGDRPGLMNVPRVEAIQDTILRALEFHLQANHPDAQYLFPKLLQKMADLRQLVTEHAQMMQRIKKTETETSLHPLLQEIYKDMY
# Summary of the method: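 Steps: seed PPARd-bla HEK293H cells; incubate 5 h, 37 C, 5% CO2; add compounds in DMSO; incubate, 37 C; add LiveBLAzer B/G FRET substrate; hold 2 h at room temperature; measure fluorescence.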
# [18] = target: Peroxisome proliferator-activated receptor delta (Homo sapiens) (UniProt Q03181); assay: qHTS assay to identify small molecule antagonists of the peroxisome proliferator-activated receptor delta (PPARd) signaling pathway (AID 743215; active = well fitted inhibition curve with a large enough effect in the signal ratio in the repeat runs, not every such curve was filed as active; the % refers to the signal ratio;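 note: cells stimulated with agonist L165041 at 300 nM final during compound exposure; series mostly up to about 62 µM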)
# Summary of the method: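 Fluorescence from cleaved LiveBLAzer B/G FRET substrate (2 h, room temperature) reports PPARd-driven beta-lactamase in HEK293H UAS-bla cells. Cells had been treated 17 h at 37 C with compound plus 300 nM final L165041.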
# [19] = target: Bile acid receptor (Homo sapiens) (UniProt Q96RI1); assay: qHTS assay to identify small molecule antagonists of the farnesoid-X-receptor (FXR) signaling pathway (AID 743217; active = well fitted inhibition curve with a large enough effect in the signal ratio in the repeat runs, not every such curve was filed as active; the % refers to the signal ratio)
# Bile acid receptor (Homo sapiens), sequence (Q96RI1 whole entry, looked up): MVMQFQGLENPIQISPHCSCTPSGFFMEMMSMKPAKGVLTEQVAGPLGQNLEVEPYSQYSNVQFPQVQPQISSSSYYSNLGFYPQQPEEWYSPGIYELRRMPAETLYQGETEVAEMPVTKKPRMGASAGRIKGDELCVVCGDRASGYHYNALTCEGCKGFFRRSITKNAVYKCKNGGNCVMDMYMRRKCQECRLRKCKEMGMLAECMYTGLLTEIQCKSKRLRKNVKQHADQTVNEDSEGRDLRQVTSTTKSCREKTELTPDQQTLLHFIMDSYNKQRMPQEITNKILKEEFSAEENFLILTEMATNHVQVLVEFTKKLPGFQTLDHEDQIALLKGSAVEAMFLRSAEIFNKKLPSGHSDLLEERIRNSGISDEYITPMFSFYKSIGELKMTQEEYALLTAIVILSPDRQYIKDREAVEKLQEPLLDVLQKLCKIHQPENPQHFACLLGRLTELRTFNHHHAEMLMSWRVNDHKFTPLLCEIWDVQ
# Summary of the method: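 FRET fluorescence after 2 h room-temperature LiveBLAzer loading gives the readout. Prior step: FXR-bla HEK 293T cells, seeded and incubated 5 h, received test compounds plus 50 uM final CDCA for 16 h at 37 °C.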
# [20] = target: Bile acid receptor (Homo sapiens) (UniProt Q96RI1); assay: qHTS assay to identify small molecule agonists of the farnesoid-X-receptor (FXR) signaling pathway (AID 743220; active = well fitted activation curve with a large enough effect in the signal ratio in the repeat runs, not every such curve was filed as active; the % refers to the signal ratio)
# Summary of the method: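 FXR-UAS-bla HEK 293T cells carrying a UAS-driven beta-lactamase reporter were plated for 5 h at 37C/5% CO2, then exposed to DMSO-dissolved Tox21 10K compounds for 16 h at 37C. A LiveBLAzer B/G FRET substrate was loaded for 2 h at room temperature before fluorescence reading.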
Compound,Potency [1],Potency [2],Potency [3],Potency [4],Potency [5],Potency [6],Potency [7],Potency [8],Potency [9],outcome [10],Potency [11],Potency [12],Potency [13],Potency [14],Potency [15],Potency [16],Potency [17],Potency [18],Potency [19],outcome [20]
NC(CO)(CO)CO,inactive,inactive,inactive,inactive,inactive,inactive,inactive,inactive,inactive,inactive,inactive,inactive,inactive,inactive,inactive,inactive,–,–,–,–
Cc1cccc(C)c1,inactive,inactive,inactive,inactive,inactive,inactive,inactive,inactive,inactive,inactive,inactive,inactive,inactive,inactive,inactive,inactive,inactive,inactive,–,–
CN(C)CCOC(C)(c1ccccc1)c1ccccn1 (centres undefined),inactive,inactive,inactive,inactive,inactive,–,inactive,inactive,inactive,inactive,inactive,inactive,inactive,inactive,inactive,inactive,inactive,inactive,inactive,inactive
NC(=O)c1cccnc1,inactive,inactive,inactive,inactive,inactive,inactive,inactive,inactive,inactive,inactive,inactive,inactive,inactive,inactive,inactive,inactive,inactive,inactive,inactive,inactive
CC(=O)C(=O)O,inactive,inactive,inactive,inactive,inactive,–,inactive,inactive,inactive,inactive,inactive,inactive,inactive,inactive,inactive,inactive,inactive,inactive,–,–
CCOc1ccc(NC(C)=O)cc1,inactive,inactive,inactive,inactive,inactive,inactive,inactive,inactive,inactive,inactive,inactive,inactive,inactive,inactive,inactive,inactive,–,–,inactive,inactive
O=c1[nH]cnc2c1ncn2[C@H]1CC[C@@H](CO)O1,inactive,inactive,inactive,inactive,inactive,inactive,inactive,inactive,inactive,–,inactive,inactive,inactive,inactive,–,–,inactive,inactive,–,–
CC(C)C(=O)Nc1ccc([N+](=O)[O-])c(C(F)(F)F)c1,inactive,inactive,inactive,inactive,inactive,inactive,19.3 µM (active) and 23.7 µM (active),inactive,inactive,inactive,inactive,inactive,inactive,inactive,–,–,–,–,inactive,inactive
NC1CCCCC1,inactive,30.8 µM (active) and inactive,inactive,inactive,inactive,–,inactive,inactive,inactive,inactive,inactive,inactive,inactive,inactive,inactive,inactive,inactive,inactive,–,–
CC(O)(P(=O)(O)O)P(=O)(O)O,inactive,inactive and 15.4 µM (active),inactive,inactive,inactive,inactive,inactive,inactive,inactive,–,inactive,inactive,inactive,inactive,–,–,–,–,–,–
F[B-](F)(F)F,inactive,inactive,inactive,inactive,inactive,inactive,inactive and 27.6 µM (active),inactive,inactive,inactive,inactive,inactive,inactive,inactive,inactive,inactive,–,–,–,–
O=S1(=O)OC(c2ccc(O)cc2)(c2ccc(O)cc2)c2ccccc21,27.3 µM (active),inactive,24.3 µM (active),inactive,inactive,inactive,inactive,inactive,inactive,inactive,inactive,inactive,inactive,inactive,inactive,inactive,inactive,inactive,–,–
CCCCCCCC(=O)OCC(COC(=O)CCCCCCC)OC(=O)CCCCCCC,inactive,inactive,inactive,inactive,inactive,–,inactive,inactive,inactive,inactive,inactive,inactive,inactive,inactive,inactive,inactive,inactive,inactive,inactive,inactive
O=C1NC(=O)C(c2ccccc2)(c2ccccc2)N1,inactive,inactive,inactive,inactive,inactive,inactive,inactive,inactive,inactive,inactive,inactive,inactive,inactive,inactive,–,–,inactive,inactive,–,–
CN(N=O)C(=O)N[C@@H]1[C@@H](O)[C@H](O)[C@@H](CO)O[C@@H]1O,inactive,inactive,inactive,inactive,inactive,inactive,inactive,inactive,inactive,inactive,inactive,inactive,inactive,inactive,inactive,inactive,inactive,inactive,inactive,inactive
O=C(O)CC(O)C(=O)O (centres undefined),inactive,inactive,inactive,inactive,inactive,inactive,inactive,inactive,inactive,inactive,inactive,inactive,inactive,inactive,inactive,inactive,–,–,–,–
Cc1c(C(=O)O)c(O)cc2c1C(=O)c1c(O)c([C@@H]3O[C@H](CO)[C@@H](O)[C@H](O)[C@H]3O)c(O)c(O)c1C2=O,29.8 µM (active) and 13.3 µM (active) and 24.3 µM (active),inactive,26.6 µM (active) and 21.7 µM (active),inactive,inactive,inactive,–,inactive,inactive,–,inactive,inactive,inactive,inactive,inactive,inactive,inactive,inactive,inactive,inactive
CS(=O)(=O)OCCCCOS(C)(=O)=O,inactive,inactive,inactive,inactive,inactive,inactive,inactive,inactive,inactive,inactive,inactive,inactive,inactive,inactive,inactive,inactive,inactive,inactive,–,–
CCCCC1(COC(=O)CCC(=O)O)C(=O)N(c2ccccc2)N(c2ccccc2)C1=O,inactive,inactive,inactive,inactive,inactive,–,inactive,inactive,inactive,inactive,inactive,inactive,inactive,inactive,inactive,inactive,inactive,inactive,–,–
CC12CCC(CC1)C(C)(C)O2,inactive,inactive,inactive,inactive,inactive,–,inactive,inactive,inactive,inactive,inactive,inactive,inactive,inactive,inactive,inactive,inactive,inactive,inactive,inactive
CCCc1cc(=O)[nH]c(=S)[nH]1,inactive,inactive,inactive,inactive,inactive,–,inactive,inactive,inactive,inactive,inactive,inactive,inactive,inactive,–,–,inactive,inactive,–,–
CC1(C)S[C@@H]2[C@H](NC(=O)[C@H](N)c3ccccc3)C(=O)N2[C@H]1C(=O)O,inactive,inactive,inactive,inactive,inactive,inactive,inactive,inactive,inactive,–,inactive,inactive,inactive,inactive,–,–,–,–,–,–
Cc1cn([C@H]2C=C[C@@H](CO)O2)c(=O)[nH]c1=O,inactive,inactive,inactive,inactive,inactive,–,inactive,inactive,inactive,inactive,inactive,inactive,inactive,inactive,inactive,inactive,inactive,inactive,inactive,inactive
Cc1ncc([N+](=O)[O-])n1CCO,inactive,inactive,inactive,inactive,inactive,–,inactive,inactive,inactive,inactive,inactive,inactive,inactive,inactive,–,–,inactive,inactive,–,–
CC1(C)O[C@@H]2C[C@H]3[C@@H]4CCC5=CC(=O)C=C[C@]5(C)[C@@]4(F)[C@@H](O)C[C@]3(C)[C@]2(C(=O)CO)O1,inactive,inactive,inactive,inactive,inactive,inactive,inactive,inactive,inactive,–,inactive,inactive,inactive,inactive,inactive,inactive,inactive,inactive,inactive,inactive
O=c1[nH]cc(F)c(=O)[nH]1,inactive,inactive,inactive,inactive,inactive,–,inactive,inactive,inactive,inactive,inactive,inactive,inactive,inactive,inactive,inactive,inactive,inactive,inactive,inactive
Cc1cc(C)nc(NS(=O)(=O)c2ccc(N)cc2)n1,inactive,inactive,inactive,inactive,inactive,inactive,inactive,inactive,inactive,inactive,inactive,inactive,inactive,inactive,–,–,inactive,inactive,inactive,inactive

# Source: PubChem BioAssay (Tox21)
